# From PubChem BioAssay (EPA / NIEHS)
# Records with an inconclusive call do not appear. Active and inactive are the calls of the source. The calls were made as follows: active = hit-call score of the fitted dose curve at least 0.9, where 1 is the maximum; inconclusive = response in the unintended direction; inactive = score below 0.9.
# Columns and labels:
# [1] = STM_H9_NormalizedViability: Cytotoxicity Assessment at 120 hours in the Stemina devTOX quickPredict H9 human embryonic stem cell (hESC)-based Assay (AID 2283784)
# Outline: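 Pluripotent H9 hESCs were exposed, with chemical and media replaced every 24 h. Viability was read by CellTiter-Fluor fluorescence, background-corrected and normalized to the 0.1% DMSO neutral control per plate. Loss of signal was fitted.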
# AR (gene 367) [2] = molecular target: AR (gene 367) (UniProt P10275); assay: ACEA_AR_antagonist_80hr: ACEA Biosciences xCELLigence Real-Time Cell Analysis on Androgen Receptor Antagonism for Proliferation (AID 2283787);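 also: hits lower the impedance growth signal relative to DMSO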
# Outline: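 Impedance readout (RT-CES), 80 h post-dose; loss-of-signal vs DMSO baseline. 22Rv1 cells in assay medium. Compounds: 8-pt 1:4 series, max 100 uM final, up to 0.5% DMSO; n = 2.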
# [3] = test system: zebrafish Estrogen Receptor (ESR2A), gene 317734; assay: ATG_zfER2a_XSP1: Attagene TRANS-FACTORIAL Multi-Species (XSP1) HepG2 Assay for zebrafish Estrogen Receptor (ESR2A) (AID 2283778)
# Outline: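 HepG2 cells transiently transfected with multiplexed GAL4-UAS reporter units and chimeric NR-GAL4 receptors; 24 h compound exposure with 3 nM 6-alpha-fluorotestosterone present. Reporter mRNA quantified by RT-PCR and capillary electrophoresis, gain-of-signal fitted relative to DMSO.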
# [4] = molecular target: chicken Estrogen Receptor (ESR1), ESR1 (gene 396099) (UniProt P06212); assay: ATG_chERa_XSP1: Attagene TRANS-FACTORIAL Multi-Species (XSP1) HepG2 Assay for chicken Estrogen Receptor (ESR1) (AID 2283779)
# Outline: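 HepG2 cells transiently transfected with multiplexed GAL4-UAS reporter units expressing chimeric NR-Gal4 proteins; 3 nM 6-alpha-fluorotestosterone present. Reporter mRNA measured 24 h after dosing by RT-PCR, FAM labelling, HpaI digest and capillary electrophoresis; gain of signal versus DMSO.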
# [5] = molecular target: Estrogen receptor (Homo sapiens) (UniProt P03372); assay: ATG_hERa_XSP1: Attagene TRANS-FACTORIAL Multi-Species (XSP1) HepG2 Assay for human Estrogen Receptor (ESR1) (AID 2283780)
# Outline: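 HepG2 cells transiently transfected with GAL4-UAS reporter units and chimeric NR-Gal4 constructs; 24 h after dosing, reporter mRNA quantified by RT-PCR and capillary electrophoresis. Medium contained 3 nM 6-alpha-fluorotestosterone; activity fitted as gain-of-signal versus DMSO.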
# [6] = test system: turtle Estrogen Receptor (ESR1), gene 101933533; assay: ATG_trERa_XSP1: Attagene TRANS-FACTORIAL Multi-Species (XSP1) HepG2 Assay for turtle Estrogen Receptor (ESR1) (AID 2283781)
# Outline: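 HepG2 cells transiently transfected with GAL4-UAS reporter units and chimeric NR-Gal4 constructs, dosed for 24 h with 3 nM 6-alpha-fluorotestosterone present. Reporter mRNA was quantified by RT-PCR, fluorescent labelling and capillary electrophoresis, with gain of signal fitted relative to DMSO.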
# [7] = molecular target: Estrogen receptor beta (Homo sapiens) (UniProt Q92731); assay: ATG_hERb_XSP1: Attagene TRANS-FACTORIAL Multi-Species (XSP1) HepG2 Assay for human Estrogen Receptor (ESR2) (AID 2283788)
# Outline: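 Read-out: reporter mRNA induction by RT-PCR, HpaI digestion and capillary electrophoresis fluorescence, fitted in positive direction relative to DMSO baseline. Human liver HepG2 cells expressing ERβ-Gal4 fusion, dosed 24 h, medium containing 3 nM 6-alpha-fluorotestosterone.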
# [8] = molecular target: GAL4 Transcription Factor (Internal Marker), GAL4 (gene 855828) (UniProt P04386); assay: ATG_GAL4_XSP1: Attagene TRANS-FACTORIAL Multi-Species (XSP1) HepG2 Assay for GAL4 Transcription Factor (Internal Marker) (AID 2283789)
# Outline: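 HepG2 cells transiently transfected with multiplexed GAL4-UAS reporter units were exposed for 24 h with 3 nM 6-alpha-fluorotestosterone present. Reporter mRNA was quantified by RT-PCR, FAM labelling, HpaI digestion and capillary electrophoresis; background-control readout, gain-of-signal versus DMSO.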
# [9] = ATG_M_06_XSP1: Attagene TRANS-FACTORIAL Multi-Species (XSP1) HepG2 Assay for M06 Transcription Factor (Internal Marker) (AID 2283790)
# Outline: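 Transfected HepG2 multi-reporter system treated 24 h in the presence of 3 nM 6-alpha-fluorotestosterone. The M06 internal marker transcript was quantified by RT-PCR with capillary electrophoresis as a background control, and gain of signal was scored versus DMSO.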
# [10] = ATG_M_61_XSP1: Attagene TRANS-FACTORIAL Multi-Species (XSP1) HepG2 Assay for M61 Transcription Factor (Internal Marker) (AID 2283797)
# Outline: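 HepG2 cells transiently transfected with multiplexed GAL4-driven reporter units, dosed 24 h with 3 nM 6-alpha-fluorotestosterone present. Reporter mRNA quantified by RT-PCR, 6-FAM labelling, HpaI digestion and capillary electrophoresis; internal-marker background control, gain of signal versus DMSO.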
# [11] = ATG_M_32_XSP1: Attagene TRANS-FACTORIAL Multi-Species (XSP1) HepG2 Assay for M32 Transcription Factor (Internal Marker) (AID 2283799)
# Outline: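 HepG2 cells transiently transfected with multi-species TRANS reporter units, dosed 24 h with 3 nM 6-alpha-fluorotestosterone present. Internal-marker reporter mRNA quantified by RT-PCR and capillary electrophoresis; positive-direction fit versus DMSO.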
# [12] = molecular target: Peroxisome proliferator-activated receptor gamma (Homo sapiens) (UniProt P37231); assay: ATG_hPPARg_XSP1: Attagene TRANS-FACTORIAL Multi-Species (XSP1) HepG2 Assay for human Peroxisome Proliferator-activated Receptor gamma (PPARg) (AID 2283800)
# Outline: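 HepG2 cells transiently transfected with GAL4-UAS reporter units carrying chimeric NR-Gal4 proteins; 3 nM 6-alpha-fluorotestosterone present. After 24 h dosing, reporter mRNA quantified by RT-PCR and capillary electrophoresis; gain of signal relative to DMSO.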
# [13] = test system: zebrafish Peroxisome Proliferator-activated Receptor gamma (PPARg), gene 557037; assay: ATG_zfPPARg_XSP1: Attagene TRANS-FACTORIAL Multi-Species (XSP1) HepG2 Assay for zebrafish Peroxisome Proliferator-activated Receptor gamma (PPARg) (AID 2283801)
# Outline: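 HepG2 cells transiently transfected with GAL4-UAS reporter units including a zebrafish PPARg–GAL4 chimera, dosed 24 h with 3 nM 6-alpha-fluorotestosterone present. Reporter mRNA quantified by RT-PCR, FAM labelling, HpaI digestion and capillary electrophoresis; induction versus DMSO.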
# [14] = molecular target: mouse Peroxisome Proliferator-activated Receptor gamma (PPARg), Pparg (gene 19016) (UniProt P37238); assay: ATG_mPPARg_XSP1: Attagene TRANS-FACTORIAL Multi-Species (XSP1) HepG2 Assay for mouse Peroxisome Proliferator-activated Receptor gamma (PPARg) (AID 2283802)
# Outline: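 HepG2 cells transiently transfected with GAL4-UAS reporter units driven by mouse PPARg–GAL4 chimera; 3 nM 6-alpha-fluorotestosterone present. After 24 h dosing, reporter mRNA quantified by RT-PCR, fluorescent labelling and capillary electrophoresis; gain of signal versus DMSO.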
# [15] = molecular target: Nuclear receptor subfamily 1 group I member 2 (Mus musculus) (UniProt O54915); assay: ATG_mPXR_XSP1: Attagene TRANS-FACTORIAL Multi-Species (XSP1) HepG2 Assay for mouse Pregnane X Receptor (PXR) (AID 2283803)
# Outline: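 Transiently transfected HepG2 cells expressing a receptor-Gal4 chimera drive a GAL4-UAS reporter; 3 nM 6-alpha-fluorotestosterone included. Reporter mRNA read 24 h post-dose by RT-PCR and capillary electrophoresis; gain of signal relative to DMSO.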
# [16] = molecular target: human Thyroid hormone Receptor alpha (TRa), THRA (gene 7067) (UniProt P10827); assay: ATG_hTRa_XSP1: Attagene TRANS-FACTORIAL Multi-Species (XSP1) HepG2 Assay for human Thyroid hormone Receptor alpha (TRa) (AID 2283805)
# Outline: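 HepG2 cells transiently transfected with GAL4-UAS reporter units expressing chimeric NR-Gal4 proteins, dosed 24 hours with 3 nM 6-alpha-fluorotestosterone present. Reporter mRNA measured by RT-PCR and capillary electrophoresis; gain of signal fitted versus DMSO.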
# AR (gene 367) [17] = molecular target: AR (gene 367) (UniProt P10275); assay: ACEA_AR_agonist_80hr: ACEA Biosciences xCELLigence Real-Time Cell Analysis on Androgen Receptor Agonism for Proliferation (AID 2283783);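 also: hits increase impedance growth signal above DMSO baseline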
# Outline: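 22Rv1 human prostate cancer cells were seeded after preconditioning in assay medium and monitored overnight, then dosed in an eight-point 1:4 dilution series from 100 uM (≤0.5% DMSO). Impedance-based growth was read at 80 h, gain-of-signal versus DMSO.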
# [18] = ATG_M_19_XSP1: Attagene TRANS-FACTORIAL Multi-Species (XSP1) HepG2 Assay for M19 Transcription Factor (Internal Marker) (AID 2283798)
# Outline: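 HepG2 cells transiently transfected with multiplexed GAL4-UAS reporter units, dosed 24 h with 3 nM 6-alpha-fluorotestosterone present for partial AR stimulation. Reporter mRNA measured by RT-PCR with capillary electrophoresis; gain-of-signal fitted relative to DMSO.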
# [19] = molecular target: frog Thyroid hormone Receptor alpha (TRa), thra-a (gene 397942) (UniProt P15204); assay: ATG_frTRa_XSP1: Attagene TRANS-FACTORIAL Multi-Species (XSP1) HepG2 Assay for frog Thyroid hormone Receptor alpha (TRa) (AID 2283804)
# Outline: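 HepG2 cells transiently transfected with frog TRa-GAL4 chimeric reporter units, dosed 24 hr with 3 nM 6-alpha-fluorotestosterone present; reporter mRNA quantified by RT-PCR, fluorescent labelling and capillary electrophoresis, gain of signal versus DMSO.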
# Chain of Estrogen receptor (Homo sapiens) (P03372 whole entry, looked up, the tested form may be a part): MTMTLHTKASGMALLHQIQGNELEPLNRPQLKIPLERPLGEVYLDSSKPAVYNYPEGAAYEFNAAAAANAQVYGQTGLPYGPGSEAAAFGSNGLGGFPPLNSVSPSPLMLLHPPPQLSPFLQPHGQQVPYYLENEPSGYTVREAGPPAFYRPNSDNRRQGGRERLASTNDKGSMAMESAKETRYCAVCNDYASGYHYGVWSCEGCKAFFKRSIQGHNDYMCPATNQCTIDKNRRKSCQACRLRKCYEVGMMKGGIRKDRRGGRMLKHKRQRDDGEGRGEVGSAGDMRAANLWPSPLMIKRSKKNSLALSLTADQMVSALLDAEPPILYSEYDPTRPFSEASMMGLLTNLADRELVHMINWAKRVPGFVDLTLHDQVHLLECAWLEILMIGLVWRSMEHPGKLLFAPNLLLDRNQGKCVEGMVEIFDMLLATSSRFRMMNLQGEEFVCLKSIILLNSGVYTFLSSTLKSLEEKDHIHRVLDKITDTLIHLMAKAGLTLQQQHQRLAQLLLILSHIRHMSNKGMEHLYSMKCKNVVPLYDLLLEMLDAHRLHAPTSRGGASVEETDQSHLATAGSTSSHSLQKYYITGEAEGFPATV
# Chain of Peroxisome proliferator-activated receptor gamma (Homo sapiens) (P37231 whole entry, looked up, the tested form may be a part): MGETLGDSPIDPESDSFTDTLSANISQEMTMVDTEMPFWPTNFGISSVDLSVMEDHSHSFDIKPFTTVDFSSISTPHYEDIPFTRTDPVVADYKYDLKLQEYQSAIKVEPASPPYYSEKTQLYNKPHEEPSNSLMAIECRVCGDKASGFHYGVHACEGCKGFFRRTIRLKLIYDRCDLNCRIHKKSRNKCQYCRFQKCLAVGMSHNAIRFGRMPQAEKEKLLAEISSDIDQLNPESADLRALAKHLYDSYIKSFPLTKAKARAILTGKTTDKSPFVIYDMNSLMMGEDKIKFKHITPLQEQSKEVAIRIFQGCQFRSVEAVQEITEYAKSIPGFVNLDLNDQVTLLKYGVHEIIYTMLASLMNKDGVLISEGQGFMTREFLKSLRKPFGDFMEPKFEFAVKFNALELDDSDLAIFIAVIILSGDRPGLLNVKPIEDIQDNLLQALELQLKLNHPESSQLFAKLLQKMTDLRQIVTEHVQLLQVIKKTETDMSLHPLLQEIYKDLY
# Chain of GAL4 Transcription Factor (Internal Marker), GAL4 (gene 855828) (P04386 whole entry, looked up, the tested form may be a part): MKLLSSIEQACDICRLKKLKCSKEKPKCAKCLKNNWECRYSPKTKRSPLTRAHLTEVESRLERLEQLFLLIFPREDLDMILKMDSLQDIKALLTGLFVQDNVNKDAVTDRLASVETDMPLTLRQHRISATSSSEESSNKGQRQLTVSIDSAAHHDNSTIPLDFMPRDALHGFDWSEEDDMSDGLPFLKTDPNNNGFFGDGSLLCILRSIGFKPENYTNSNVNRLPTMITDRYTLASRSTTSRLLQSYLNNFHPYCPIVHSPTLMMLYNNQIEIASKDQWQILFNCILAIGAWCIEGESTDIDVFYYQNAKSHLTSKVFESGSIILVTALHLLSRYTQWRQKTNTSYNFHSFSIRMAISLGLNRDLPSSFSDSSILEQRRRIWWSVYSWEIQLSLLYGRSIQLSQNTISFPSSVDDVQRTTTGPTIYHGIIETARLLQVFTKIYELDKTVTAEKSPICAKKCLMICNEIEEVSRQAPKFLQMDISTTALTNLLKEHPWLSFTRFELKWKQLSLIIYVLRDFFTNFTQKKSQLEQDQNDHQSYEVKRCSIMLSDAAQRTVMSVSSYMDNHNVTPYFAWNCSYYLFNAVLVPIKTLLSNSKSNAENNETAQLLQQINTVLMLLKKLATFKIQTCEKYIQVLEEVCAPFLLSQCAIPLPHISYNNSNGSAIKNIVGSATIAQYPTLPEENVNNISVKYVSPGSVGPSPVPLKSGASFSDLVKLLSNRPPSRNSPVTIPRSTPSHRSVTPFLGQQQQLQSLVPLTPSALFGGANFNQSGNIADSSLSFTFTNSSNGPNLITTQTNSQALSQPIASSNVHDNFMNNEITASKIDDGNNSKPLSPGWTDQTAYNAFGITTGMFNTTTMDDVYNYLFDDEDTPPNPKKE
# Chain of mouse Peroxisome Proliferator-activated Receptor gamma (PPARg), Pparg (gene 19016) (P37238 whole entry, looked up, the tested form may be a part): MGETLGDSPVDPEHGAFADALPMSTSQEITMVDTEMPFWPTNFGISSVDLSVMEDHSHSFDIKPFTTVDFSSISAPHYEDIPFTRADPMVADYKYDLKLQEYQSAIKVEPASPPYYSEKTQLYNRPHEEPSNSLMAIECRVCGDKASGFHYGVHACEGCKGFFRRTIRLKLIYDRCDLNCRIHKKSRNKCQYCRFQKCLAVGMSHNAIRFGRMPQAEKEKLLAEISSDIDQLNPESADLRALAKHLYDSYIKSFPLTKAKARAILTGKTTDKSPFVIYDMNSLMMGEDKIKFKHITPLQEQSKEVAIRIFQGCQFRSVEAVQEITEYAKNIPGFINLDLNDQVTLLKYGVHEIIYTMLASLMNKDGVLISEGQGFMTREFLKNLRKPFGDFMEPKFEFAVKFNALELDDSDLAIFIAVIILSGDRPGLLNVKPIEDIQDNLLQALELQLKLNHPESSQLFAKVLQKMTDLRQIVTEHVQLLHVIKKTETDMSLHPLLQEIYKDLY
# Chain of human Thyroid hormone Receptor alpha (TRa), THRA (gene 7067) (P10827 whole entry, looked up, the tested form may be a part): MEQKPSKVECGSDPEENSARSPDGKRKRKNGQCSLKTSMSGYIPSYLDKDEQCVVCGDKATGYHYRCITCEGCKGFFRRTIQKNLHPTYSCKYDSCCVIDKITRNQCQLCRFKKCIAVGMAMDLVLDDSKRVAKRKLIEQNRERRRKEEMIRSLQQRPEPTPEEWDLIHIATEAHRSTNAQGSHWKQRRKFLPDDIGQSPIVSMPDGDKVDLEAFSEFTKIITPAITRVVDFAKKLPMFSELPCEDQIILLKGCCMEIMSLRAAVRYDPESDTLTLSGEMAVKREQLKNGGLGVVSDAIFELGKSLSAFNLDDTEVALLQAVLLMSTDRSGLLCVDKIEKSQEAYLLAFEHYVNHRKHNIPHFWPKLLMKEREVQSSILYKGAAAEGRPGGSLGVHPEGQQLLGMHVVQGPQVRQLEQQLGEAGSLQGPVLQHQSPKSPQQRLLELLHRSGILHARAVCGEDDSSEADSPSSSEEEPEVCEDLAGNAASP
# Chain of AR (gene 367) (P10275 whole entry, looked up): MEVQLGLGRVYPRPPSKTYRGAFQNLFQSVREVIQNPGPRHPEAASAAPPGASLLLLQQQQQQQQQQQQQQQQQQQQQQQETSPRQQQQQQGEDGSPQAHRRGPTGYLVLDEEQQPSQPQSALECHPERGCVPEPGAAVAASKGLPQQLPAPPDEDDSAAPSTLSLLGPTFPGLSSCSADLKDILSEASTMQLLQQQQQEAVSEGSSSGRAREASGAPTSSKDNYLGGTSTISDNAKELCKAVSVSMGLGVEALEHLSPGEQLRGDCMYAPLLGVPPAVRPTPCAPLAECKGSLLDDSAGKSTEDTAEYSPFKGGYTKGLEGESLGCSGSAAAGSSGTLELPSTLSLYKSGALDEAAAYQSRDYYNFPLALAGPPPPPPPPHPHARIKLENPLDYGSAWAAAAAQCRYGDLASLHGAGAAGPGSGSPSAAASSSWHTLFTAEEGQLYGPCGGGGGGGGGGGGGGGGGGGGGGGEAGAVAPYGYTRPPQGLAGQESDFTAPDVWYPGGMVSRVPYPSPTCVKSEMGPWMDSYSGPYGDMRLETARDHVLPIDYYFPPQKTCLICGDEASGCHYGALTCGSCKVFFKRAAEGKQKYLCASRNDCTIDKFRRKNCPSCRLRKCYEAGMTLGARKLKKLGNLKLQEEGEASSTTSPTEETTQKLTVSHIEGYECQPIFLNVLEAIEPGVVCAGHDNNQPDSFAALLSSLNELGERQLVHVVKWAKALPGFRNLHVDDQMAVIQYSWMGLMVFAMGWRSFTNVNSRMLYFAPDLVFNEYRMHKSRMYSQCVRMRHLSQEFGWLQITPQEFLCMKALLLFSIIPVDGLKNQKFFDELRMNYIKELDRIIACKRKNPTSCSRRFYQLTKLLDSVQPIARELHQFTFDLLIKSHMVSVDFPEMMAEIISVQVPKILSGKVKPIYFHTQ
# Chain of Nuclear receptor subfamily 1 group I member 2 (Mus musculus) (O54915 whole entry, looked up, the tested form may be a part): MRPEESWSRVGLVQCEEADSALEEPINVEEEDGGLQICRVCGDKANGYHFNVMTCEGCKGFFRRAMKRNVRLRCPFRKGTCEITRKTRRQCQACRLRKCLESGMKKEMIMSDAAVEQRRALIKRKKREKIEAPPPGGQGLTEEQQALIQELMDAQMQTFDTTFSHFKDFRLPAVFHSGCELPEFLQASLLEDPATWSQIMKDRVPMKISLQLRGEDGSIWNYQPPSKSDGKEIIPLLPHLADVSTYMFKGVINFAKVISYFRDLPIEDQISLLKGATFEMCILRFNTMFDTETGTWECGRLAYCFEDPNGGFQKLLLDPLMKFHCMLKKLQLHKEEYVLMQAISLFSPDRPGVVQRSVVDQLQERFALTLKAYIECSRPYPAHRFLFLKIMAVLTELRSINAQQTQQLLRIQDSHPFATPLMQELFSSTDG
# Chain of chicken Estrogen Receptor (ESR1), ESR1 (gene 396099) (P06212 whole entry, looked up, the tested form may be a part): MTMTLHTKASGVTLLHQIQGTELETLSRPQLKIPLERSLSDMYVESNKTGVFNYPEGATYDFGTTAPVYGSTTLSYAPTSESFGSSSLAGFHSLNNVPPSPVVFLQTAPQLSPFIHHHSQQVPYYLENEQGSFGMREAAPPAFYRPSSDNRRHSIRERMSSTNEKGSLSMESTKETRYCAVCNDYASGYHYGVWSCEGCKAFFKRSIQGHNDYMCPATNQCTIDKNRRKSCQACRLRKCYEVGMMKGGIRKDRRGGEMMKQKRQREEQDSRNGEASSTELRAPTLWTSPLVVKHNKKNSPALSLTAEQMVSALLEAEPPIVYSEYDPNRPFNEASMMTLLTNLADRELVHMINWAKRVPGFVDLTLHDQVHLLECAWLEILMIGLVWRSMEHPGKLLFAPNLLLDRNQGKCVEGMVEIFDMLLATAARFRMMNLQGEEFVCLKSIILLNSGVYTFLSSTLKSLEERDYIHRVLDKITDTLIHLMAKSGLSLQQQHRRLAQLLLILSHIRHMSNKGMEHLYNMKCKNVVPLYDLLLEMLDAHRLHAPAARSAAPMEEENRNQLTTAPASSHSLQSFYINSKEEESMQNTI
structure (smiles),measurement,setting,value
CCC(C)Nc1c([N+](=O)[O-])cc(C(C)(C)C)cc1[N+](=O)[O-] (stereo not given),outcome,[1],inactive
Cc1[nH]c(=O)n(C(C)(C)C)c(=O)c1Cl,outcome,[1],inactive
same,outcome,AR (gene 367) [2],inactive
COP(=S)(OC)Oc1ccc(SC)c(C)c1,AC50,[3],45.9 µM (active)
same,AC50,[4],25.6 µM (active)
same,AC50,[5],26.5 µM (active)
same,AC50,[6],26.6 µM (active)
same,AC50,[7],22.2 µM (active)
same,outcome,[8],inactive
same,outcome,[9],inactive
same,outcome,[10],inactive
same,outcome,[11],inactive
same,AC50,[12],22.5 µM (active)
same,outcome,[13],inactive
same,AC50,[14],41.5 µM (active)
same,AC50,[15],8.91 µM (active)
same,outcome,[16],inactive
C[C@H]1[C@H](c2ccc(Cl)cc2)SC(=O)N1C(=O)NC1CCCCC1,outcome,AR (gene 367) [17],inactive
same,AC50,AR (gene 367) [2],19.1 µM (active)
CCC(C)(NC(=O)c1cc(Cl)c(C)c(Cl)c1)C(=O)CCl (stereo not given),AC50,[1],25.8 µM (active)
O=C(NC(=O)c1c(F)cccc1F)Nc1ccc(OC(F)(F)C(F)OC(F)(F)F)c(Cl)c1 (stereo not given),outcome,[1],inactive
C#CCN1C(=O)COc2cc(F)c(N3C(=O)C4=C(CCCC4)C3=O)cc21,outcome,AR (gene 367) [17],inactive
same,AC50,[1],75.5 µM (active)
same,AC50,AR (gene 367) [2],64.5 µM (active)
O=S1OCC2C(CO1)C1(Cl)C(Cl)=C(Cl)C2(Cl)C1(Cl)Cl (stereo not given),outcome,[4],inactive
same,AC50,[5],1.98 µM (active)
same,AC50,[6],1.98 µM (active)
same,outcome,AR (gene 367) [17],inactive
same,AC50,[1],78.4 µM (active)
same,AC50,AR (gene 367) [2],9.11 µM (active)
same,outcome,[9],inactive
same,outcome,[10],inactive
same,outcome,[18],inactive
same,outcome,[12],inactive
same,outcome,[14],inactive
same,AC50,[15],0.512 µM (active)
same,outcome,[16],inactive
CCOCN(C(=O)CCl)c1c(C)cccc1CC,outcome,[4],inactive
same,outcome,[5],inactive
same,outcome,[1],inactive
same,outcome,[8],inactive
same,outcome,[18],inactive
same,AC50,[12],0.727 µM (active)
same,AC50,[14],1.89 µM (active)
same,AC50,[15],4 µM (active)
Oc1cc(Cl)ccc1Oc1ccc(Cl)cc1Cl,AC50,[3],4.96 µM (active)
same,outcome,[4],inactive
same,AC50,[6],5.85 µM (active)
same,AC50,[1],88.2 µM (active)
same,outcome,[7],inactive
same,outcome,[8],inactive
same,outcome,[9],inactive
same,outcome,[10],inactive
same,outcome,[11],inactive
same,AC50,[12],9.39 µM (active)
same,outcome,[13],inactive
same,AC50,[14],11.1 µM (active)
same,AC50,[15],14.4 µM (active)
same,outcome,[19],inactive
same,AC50,[16],7.06 µM (active)
